40 molecules from PubChem BioAssay (NCI) can be followed below.

Each structure is given as a SMILES string. Compounds without any hit were thinned out: in the full panel of roughly 83,000, 20% have a hit.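 Each cell line was grown in a 96-well plate and treated with one concentration of compound for 48 hours. Values below 10 were considered active.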 Unmarked numbers belong to inactive results. Active and inactive are the calls of the source.

For this assay, the system named is HL-60(TB) leukemia. The assay can be described thus: NCI-60 one-dose screen, 48 h (100 = growth as untreated, 0 = no growth, -100 = all killed). The conditions noted are these: 10 µM unless noted.
For `CCOC(=O)C1=C(c2ccccc2)N=C2N(c3ccccc3)N=C(C(C)=O)N2C1c1ccc(Br)cc1` (stereo not given), the growth is 96.2%. Take `Cc1ccc(-n2nc3n(/c2=N\C(=O)NS(=O)(=O)c2ccc(C)cc2)CCN3C2=NCCN2)cc1`: the growth was 146%. As for `COc1ccc2nc3ccccc3c(NCc3ccccc3)c2c1`, the growth is 8.18% (active). Consider `COC(=O)c1c(C)nc(C)c2c1C(=O)C=C(NCc1ccccc1)C2=O`, for which the growth is 81.8%. Turning to `Cc1cc(Cl)ccc1Nc1nc(C(F)(F)F)ccc1C(=O)N/N=C/c1ccc([N+](=O)[O-])cc1`, the growth was -24.1% (active). As to `O=C(Nc1ccc(Cl)c(Cl)c1)NC(CO)(CO)CO`, the growth was 102%. In the case of `CCn1c(CN2CCN(Cc3ccccc3)CC2)nc2cc(NC(=O)c3cccs3)ccc21`, the growth was -51.2% (active). As for `C=C(C)[C@@H]1CC[C@]2(C(=O)N3CCN(C)CC3)CC[C@]3(C)[C@H](CC[C@@H]4[C@@]5(C)CC[C@H](O)C(C)(C)[C@@H]5CC[C@]43C)[C@@H]12`, the figure is -52.6% (active); as for `NS(=O)(=O)c1ccc(N2N=C(c3ccccc3)CCC2=O)cc1`, 64.2%. `CCN(CC)CCCC(C)N/C(=C1\C(=O)NC(=O)\C1=C(/NC(C)CCCN(CC)CC)c1cccc(OC)c1)c1cccc(OC)c1` (stereo not given): the growth is -35.6% (active). Next, `O=[N+]([O-])c1cccc(/C=N\Nc2ccccc2)c1`: 20.1%; `C#CCNc1nc(NCCNC(=O)CCl)nc(N(C)CCCCc2ccccc2)n1`: 107%; `O=C(c1ccccc1)C(c1ccccc1)N1CCOCC1` (stereo not given): 94.4%. As for `O=C(/C=C/c1ccccc1)c1cccs1`, the growth was 102%. In the case of `C=Cc1nn2c(CCC(=O)c3nc4ccccc4[nH]3)nnc2s1`, the growth is 104%. On to `C[C@@H](C(=O)O)c1ccc2c3cc(Cl)ccc3n(Cc3cc(=O)oc4ccc(Cl)cc34)c2c1`, for which the growth is 89.9%. For the molecule `Nc1ncnc2c1c(C(F)(F)F)cn2[C@@H]1O[C@H](CO)[C@@H](O)[C@H]1O`, the growth was -26.1% (active). In the case of `CS(=O)(=O)c1ccc(-c2nc3ccccc3n2CC(=O)N/N=C/c2ccccc2)cc1`, the growth is 141%. Take `C=C1C(=O)O[C@H]2[C@H]1CC/C(COC(=O)c1cc3cc(F)ccc3[nH]1)=C\CC[C@@]1(C)O[C@@H]21`: the growth is -32.6% (active).

`Nc1ccc(N)c([N+](=O)[O-])c1`: the growth was 110%.

As to `CCOC(=O)c1sc2nc(-c3cccc(OC)c3)nc(N3CCOCC3)c2c1C`, the growth is 101%. `CC1(C)N=C(N)N=C(N)N1c1cc(Cl)ccc1Cl`: the growth was 53.7%. Take `O=C(NNC(=O)c1ccc(NC(=O)c2ccccn2)cc1)Nc1ccc([N+](=O)[O-])cc1`: the growth is 97.9%. For `O=C(/C=C/C12c3ccccc3C(c3ccccc31)C1C(=O)NC(=O)C12)c1ccccc1` (stereo not given), the growth is 9.79% (active). On to `CCOC(=O)C(C)C(C)(O)c1ccccc1` (stereo not given), for which the growth was 99.2%. Take `O=C(Nc1ccccc1)P(=O)(O)c1ccccc1`: the growth is 92.2%. `O=C(/C=C/c1ccccc1)c1ccc(Nc2nc(Nc3ccc(F)cc3)nc(Nc3ccc(Cl)cc3)n2)cc1`: the growth is 43.9%. Turning to `Oc1ccccc1/C=N/N=C\c1ccccc1Cl`, the growth is 30.9%. Next, `CCOC(=O)c1c(NC(=O)c2cccc(C(F)(F)F)c2)sc2c(CN(C)C)c(O)ccc12`: 16.3%; `CCCN(CCC)C(=O)[C@H](CC)[C@@H]1CC[C@@H](C)[C@@H]([C@H](C)[C@@H](O)[C@@H](C)C(=O)[C@H](CC)C2O[C@]3(C=C[C@@H](O)[C@]4(CC[C@@](C)([C@H]5CC[C@](O)(CC)[C@H](C)O5)O4)O3)[C@H](C)C[C@@H]2C)O1` (stereo not given in full): -47.7% (active); `Brc1ccc(-c2cnc3nonc3n2)cc1`: 19.6%. Next, `c1ccc2sc(SCCCn3ccnc3)nc2c1`: 110%. Consider `Cc1ccc(C(=O)Nc2ccc(CN3CCN(C)CC3)c(C(F)(F)F)c2)cc1C#Cc1cnc(N)c2ccc(F)cc12`, for which the growth is -25.4% (active). Take `CCCCCCOc1ccc(C(=N)N(CCCC)CCCC)c2ccccc12`: the growth was -49.6% (active). With `O=S1(=O)c2ccccc2Oc2ccccc21`, the growth was 89.5%. In the case of `Cc1cc(-c2ccccc2)nc2ccccc12`, the growth was 90.8%. On to `CCC1CN2C(=N1)c1ccccc1-c1cc(Cl)ccc12` (stereo not given), for which the growth is 2.51% (active). For `C[C@@H]1CN(Cc2ccc(/C=C/c3n[nH]c4ccc5nc(-c6cn[nH]c6C(F)(F)F)c6c(c5c34)CCCC6)cc2)C[C@H](C)O1`, the growth was 46.7%. Take `OC(c1cc2c(Cl)cc(Cl)cc2c2cc(C(F)(F)F)ccc12)C1CCCCN1` (stereo not given): the growth is -39.1% (active). For the molecule `CCN(CC)CCOc1ccc(/C(=C(\Cl)c2ccccc2)c2ccccc2)cc1`, the growth was 75.9%.
